# Reference: ChEMBL document CHEMBL3988442, “University of Dundee, Small-Polar-MMV Screening Library” (2021)
# The campaign covered roughly 69,000 compounds. About 1,000 (1.4%) showed an effect of 50% or more. The sample holds strong results, similar compounds and a random draw of the others, so the mix is not that of the screen.
# System: Leishmania donovani
# Assay: Leishmania intramacrophage assay
# Assay type: functional, organism-based
# Design: scale not given: in the data most compounds retested in dose-response had high values
structure (smiles),measurement,setting,value
CCn1c(NCc2ccco2)nc2c(C)nn(C)c2c1=O,Percent Effect,"30 µM, 30.03 µM",16.24%
Cc1cc(CN2CCN(C(C)C)C(CCO)C2)[nH]n1 (stereo not drawn),Percent Effect,"30.3 µM, […]",0.4197%
c1ccc(Cc2nnc([C@H]3CCN(C4CCCCC4)C3)o2)cc1,Percent Effect,"30.3 µM, […]",11.62%
COc1ccccc1-n1nc(CC(C)C)nc1CSc1nnc(N)s1,Percent Effect,"30.3 µM, […]",13.73%
CN(C)C(=O)COC[C@]12COC[C@H]1CN(C1CCCC1)C2.O=C(O)C(F)(F)F,Percent Effect,"30.3 µM, […]",40.35%
CC(C)(C)NC(=O)CN1CCNCC1.Cl.Cl,Percent Effect,"30.3 µM, […]",11.16%
O=C(O)C(F)(F)F.O=C1CC2(CCN(CC3CC3)C2)CN1c1ccc2c(c1)OCO2 (stereo not drawn),Percent Effect,"30 µM, 30.03 µM",25.29%
Cc1c(C(C)N)cnn1-c1cccc2ccccc12 (stereo not drawn),Percent Effect,"30.3 µM, […]",22.69%
Cc1ccc(-c2noc(CCC(=O)NC(C)Cn3cccn3)n2)cc1 (stereo not drawn),Percent Effect,"30.3 µM, […]",22.16%
Cc1ccc(S(=O)(=O)Nc2ccc(=O)n(C)c2)cc1,Percent Effect,"30 µM, 30.03 µM",54.33%
CCCc1ccc(S(=O)(=O)Nc2ccc(=O)n(C)c2)cc1,Percent Effect,30 µM,20.55%
Cn1cc(NS(=O)(=O)c2ccc(C(F)(F)F)cc2)ccc1=O,Percent Effect,30 µM,-2.5%
CCN1CC2(CC1=O)CN(Cc1ccoc1)CCN(C(=O)C(C)C)C2 (stereo not drawn),Percent Effect,"30.3 µM, […]",8.034%
O=C(c1ccc(Br)o1)N1CCN(Cc2ccc(OC(F)(F)F)cc2)CC1,Percent Effect,"30 µM, 30.03 µM",31.07%
CN(CCc1cccc2ccccc12)Cc1nc(N)nc(N(C)C)n1,Percent Effect,"30.3 µM, […]",94.18%
CN(Cc1nc(N)nc(N(C)C)n1)Cc1cccc2ccccc12,Percent Effect,"30.3 µM, […]",1.643%
CN(CC(=O)Nc1cccc(F)c1)Cc1nc(N)nc(N(C)C)n1,Percent Effect,"30.3 µM, […]",21.77%
Cc1ccc(CN2CCCC3(CCN(S(C)(=O)=O)C3)C2)o1.O=C(O)C(F)(F)F (stereo not drawn),Percent Effect,"30 µM, 30.03 µM",4.141%
COc1cc(NCCCSc2nnc(C)s2)ncn1,Percent Effect,"30.3 µM, […]",57.45%
Cc1nnc(SCCCNc2cc(C3CC3)ncn2)s1,Percent Effect,"30.3 µM, […]",31.22%
COCc1cc(NCCCSc2nnc(C)s2)ncn1,Percent Effect,"30.3 µM, […]",26.84%
Cc1nnc2n1CCN(C(=O)COCCOc1ccccc1)C2,Percent Effect,"30 µM, 30.03 µM",16.55%
Cc1cc(CN2CCCC(C)(CO)C2)ccc1F (stereo not drawn),Percent Effect,"30 µM, 30.03 µM",31.69%
Cc1nc(C)n(CC2CN(Cc3noc(C4CC4)n3)CCO2)n1 (stereo not drawn),Percent Effect,"30.3 µM, […]",-6.202%
Cc1cnc(CCNC(=O)C2CCN(S(=O)(=O)c3ccc(F)cc3)C2)s1 (stereo not drawn),Percent Effect,"30.3 µM, […]",33.75%
COCCN1CCC(CN(CC2CCCO2)C(=O)Cn2cccn2)CC1 (stereo not drawn),Percent Effect,"30.3 µM, […]",58.18%
COCCN1CCC(CN(CC2CCCO2)C(=O)Cc2cccs2)CC1 (stereo not drawn),Percent Effect,"30.3 µM, […]",8.21%
COCCN1CCC(CN(CC2CCCO2)C(=O)COC)CC1 (stereo not drawn),Percent Effect,"30 µM, 30.03 µM",-10.91%
Cc1nc(NC(=O)N2CCCC(C(C)(C)O)C2)nn1C (stereo not drawn),Percent Effect,"30.3 µM, […]",-6.912%
O=C(C1CC2(CCNCC2)CN1)N1CCN(c2ccccc2)CC1 (stereo not drawn),Percent Effect,"30.3 µM, […]",-6.874%
Cc1cccc(N2CCN(C(=O)C3CC4(CCNCC4)CN3)CC2)n1 (stereo not drawn),Percent Effect,"30.3 µM, […]",82.82%
Cc1cnccc1N1CCN(C(=O)C2CC3(CCNCC3)CN2)CC1 (stereo not drawn),Percent Effect,"30.3 µM, […]",-56.52%
Cc1cccc(-c2nc(C)nn2CN2CCC3(CC2)OCCO3)c1,Percent Effect,"30.3 µM, […]",-6.145%
CCc1nnc(SCc2cc(=O)n3c4c(sc3n2)CCCC4)[nH]1,Percent Effect,"30.3 µM, […]",54.93%
CCCc1nnc(SCc2cc(=O)n3c4c(sc3n2)CCCC4)[nH]1,Percent Effect,"30.3 µM, […]",1.73%
Cc1nnc(SCc2cc(=O)n3c4c(sc3n2)CCCC4)[nH]1,Percent Effect,"30.3 µM, […]",36.41%
CN[C@@H]1CCC[C@@H](Oc2ccccc2Oc2ccc(C)cc2)[C@@H]1O,Percent Effect,"30.3 µM, […]",98.74%
COCC1CCN(S(=O)(=O)N2C[C@H](c3ccccc3)[C@@H](N)C2)CC1,Percent Effect,"30.3 µM, […]",12.44%
Cc1occc1C(=O)N1C[C@@H](C(=O)N2CCCCO2)C[C@H]2OCC[C@H]21,Percent Effect,"30.3 µM, […]",22.98%
CN(CC(=O)Nc1cc(C(C)(C)C)n[nH]1)S(C)(=O)=O,Percent Effect,"30.3 µM, […]",-19.26%
CN(CC(=O)Nc1cc(CC2CCCCC2)n[nH]1)S(C)(=O)=O,Percent Effect,"30.3 µM, […]",66.78%
CN(CC(=O)Nc1cc(-c2cc(Cl)cc(Cl)c2)[nH]n1)S(C)(=O)=O,Percent Effect,"30.3 µM, […]",5.087%
Cc1nc(CN2CCCC2c2c(C)nn(C)c2Cl)no1 (stereo not drawn),Percent Effect,"30 µM, 30.03 µM",17.3%
CN(C)Cc1cc(C2CCCCN2S(=O)(=O)Cc2ccccc2)nn1C.Cl (stereo not drawn),Percent Effect,"30.3 µM, […]",-6.731%
CNC(=O)NC(C)c1c(F)cccc1Cl (stereo not drawn),Percent Effect,"30.3 µM, […]",-84.02%
CC(C)NC(=O)CNC(C)c1c(F)cccc1Cl (stereo not drawn),Percent Effect,"30.3 µM, […]",-24.44%
CC(NCC(N)=O)c1c(F)cccc1Cl (stereo not drawn),Percent Effect,"30.3 µM, […]",61.56%
Cn1c(-c2ccccc2Cl)nc2cc(C(=O)NCC3(CO)CC3)cnc21,Percent Effect,"30.3 µM, […]",6.788%
O=c1n(CCNCc2cccc3ccccc23)nc2ccccn12,Percent Effect,"30.3 µM, […]",37.73%
CCC(O)c1nc2c([nH]1)CC(C)(C)CNC2=O (stereo not drawn),Percent Effect,"30.3 µM, […]",4.98%
Cn1ncc2c1C(COCC1CC1)CN(Cc1ccoc1)C2 (stereo not drawn),Percent Effect,"30 µM, 30.03 µM",18.09%
O=C(NCCc1ccccc1)NCCN1CCC(c2cccs2)CC1,Percent Effect,"30.3 µM, […]",51.71%
CC(=O)NCCN1CCC(c2cccs2)CC1,Percent Effect,"30 µM, 30.03 µM",14.89%
